Assay results as given in PubChem BioAssay (NCI).
Compounds without any hit were thinned out: in the full panel of roughly 79,000, 15% have a hit. A number with no mark means an inactive call. Calls of active or inactive are those of the source. Cut-off read from the data, not from the text of the source: active = growth inhibition above about 70%; inactive = the rest.

Assay: NCI Yeast Anticancer Drug Screen. Data for the sgs1 mgt1 strain (AID 161);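 note: 0% = growth of cultures given vehicle only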
Details: S. cerevisiae sgs1 mgt1 strain, at 50.0 µM, stronger effect = higher value
How it was run: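 Growth of a repair-deficient yeast mutant was monitored after compound treatment and expressed as inhibition relative to vehicle-treated cultures.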
In the case of `O=CC=C(c1ccccc1)c1ccccc1`, the growth inhibition is reported as 80% (active). For `FC(F)(F)c1nc2nc(Cl)c(Cl)nc2n1CCCN1CCOCC1`, the growth inhibition was 45.9%. With `BrCC[P+](c1ccccc1)(c1ccccc1)c1ccccc1` the growth inhibition was 87% (active). Work on `N#CSc1ccc(S(N)(=O)=O)cc1` yielded a growth inhibition of 62.1%. In the case of `O=[N+]([O-])c1ccc2nc3ccccc3cc2c1`, the growth inhibition is reported as 68.2%. In the case of `O=C(NC(Nc1ccc(F)c(Cl)c1)(C(F)(F)F)C(F)(F)F)C(C(F)(F)F)C(F)(F)F`, the growth inhibition is reported as 36%. `O=C(/C=C\c1ccc(Cl)cc1Cl)c1cccs1` gave a growth inhibition of 10.2%. In the case of `O=C(NCCCCNCCCNC(=O)c1cc(-c2ccccc2)nc2ccccc12)c1cc(-c2ccccc2)nc2ccccc12`, the growth inhibition is reported as 97.5% (active). Compound `NC(=NCc1ccccc1)N/N=C\c1ccnc2ccccc12` has a growth inhibition of 66.3%. With `CCCCN(CCCC)CCSc1ccc(Cl)cc1` the growth inhibition was 82.4% (active). Compound `COc1cc(C2C3=C(COC3=O)Oc3cc4c(cc32)OCO4)ccc1O` (stereo not drawn) has a growth inhibition of 22.4%. `C#CCCCc1ccccc1` showed a growth inhibition of 63.6%. For `CCc1ccc(NS(=O)(=O)c2ccccc2)c([N+](=O)[O-])c1`, the growth inhibition was 70.7% (active). With `COc1ccc(C2c3cc4c(cc3OC(C)(O)C2C)OCO4)c(OC)c1` (stereo not drawn) the growth inhibition was 84.5% (active). Work on `COC(=O)c1ccc(CCC2=CC(=O)C(Br)=CC2=O)cc1` yielded a growth inhibition of 20.3%. With `NNC(=O)CCc1ccc2ccc3ccccc3c2c1` the growth inhibition was 20.1%. In the case of `Cn1c2ccccc2c(=O)c2cc(NC(=O)CCCCC(=O)Nc3ccc4c(c3)c(=O)c3ccccc3n4C)ccc21`, the growth inhibition is reported as -1.45%. For `CC(CC(C)(C)[N+](C)(C)C)[N+](C)(C)C` (stereo not drawn), the growth inhibition was 95.8% (active). In the case of `CC1CCN(CCC(=O)c2ccc(Cl)cc2)CC1`, the growth inhibition is reported as 75.5% (active). In the case of `CCCCCCCCCCCCCCC(C(=O)[O-])[n+]1ccccc1` (stereo not drawn), the growth inhibition is reported as 98.8% (active). With `CNC1C(OC2C(OC3C(O)C(O)C(N=C(N)N)C(O)C3N=C(N)N)OC(C)C2(O)CO)OC(CO)C(O)C1O` (stereo not drawn) the growth inhibition was 91.8% (active). Compound `O=C(O)c1ccccc1-c1ccccc1C(=O)Nc1ccc2c(c1)Cc1ccccc1-2` has a growth inhibition of 62.6%. With `O=[N+]([O-])c1cccc2nc3ccccc3c(NCCCN3CCOCC3)c12` the growth inhibition was 96.9% (active). In the case of `C=CC(C)(O)CCC1C(=C)C(O)CC2C(C)(C)CCCC12C` (stereo not drawn), the growth inhibition is reported as 80.5% (active). With `CN1c2ccc(Cl)cc2C(=O)NC1c1ccc([N+](=O)[O-])s1` (stereo not drawn) the growth inhibition was 93.8% (active). Work on `[O-][n+]1c2ccc(O)cc2nc2ccc(Br)cc21` yielded a growth inhibition of 65%. Work on `O=C1c2ccccc2-c2nc3ccccc3nc21` yielded a growth inhibition of -24.4%. `CCCCN1C(=O)N(c2ccc(OCC)cc2)C2N(CCCC)C1C(C)(C)C2(C)C` (stereo not drawn) gave a growth inhibition of 65.3%. With `CO[C@H]1C[C@](C)(O)Cc2cc3c(c(O)c21)C(=O)c1c(O)cc2c(c1C3=O)O[C@@H]1O[C@@]2(C)[C@H](O)[C@@H](N(C)C)[C@@H]1O` the growth inhibition was 14.3%. In the case of `COc1cc2c(cc1[N+](=O)[O-])C(=O)C(Br)(Br)CCC2`, the growth inhibition is reported as 90% (active). With `O=C1OC(CCl)CN1/N=C/c1ccc([N+](=O)[O-])o1` (stereo not drawn) the growth inhibition was 71.9% (active). In the case of `CN(C)CCOc1ccc2c(c1)C/C(=C/c1ncc([N+](=O)[O-])n1C)C2=O`, the growth inhibition is reported as 83.1% (active). With `CCCCCCCCCCCCCCCCCCN(C)CC(COP(=O)([O-])OCC[N+](C)(C)C)OC` (stereo not drawn) the growth inhibition was 91.1% (active). With `CC(C)c1ccccc1NC(=O)/C(Cl)=C(\Cl)C(=O)O` the growth inhibition was 2.4%. In the case of `O=[N+]([O-])C(=C(Sc1ccccc1)Sc1ccccc1)C(Cl)=C(Cl)Cl`, the growth inhibition is reported as 62.6%. In the case of `C(=C\c1ccccc1)/COc1ccccc1C(N1CCOCC1)n1nc2ccccc2n1` (stereo not drawn), the growth inhibition is reported as 97.9% (active). In the case of `O=C1C(Nc2ccccc2)=C(Oc2ccccc2)C(=O)c2ccccc21`, the growth inhibition is reported as 16.4%. With `CCN(CC)CCN1C(=O)c2cccc3cc(OC)cc(c23)C1=O` the growth inhibition was -4.05%. With `CN(C)Cc1cc(N=Nc2ccc(Cl)cc2)cc(CN(C)C)c1O` the growth inhibition was 95.2% (active).

Assay: NCI Yeast Anticancer Drug Screen. Data for the CLN2oe strain (AID 163);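 note: 0% = growth of vehicle-only control cultures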
Details: S. cerevisiae CLN2oe strain, at 1.2 µM, stronger effect = higher value
How it was run: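 Compounds are applied to yeast harbouring a defined cell-cycle control change; reduced growth compared with vehicle-treated controls gives the value.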
In the case of `O=CC=C(c1ccccc1)c1ccccc1`, the growth inhibition is reported as 16%. `FC(F)(F)c1nc2nc(Cl)c(Cl)nc2n1CCCN1CCOCC1` showed a growth inhibition of 2%. For `BrCC[P+](c1ccccc1)(c1ccccc1)c1ccccc1`, the growth inhibition was -21%. `N#CSc1ccc(S(N)(=O)=O)cc1` showed a growth inhibition of -27%. For `O=[N+]([O-])c1ccc2nc3ccccc3cc2c1`, the growth inhibition was -6%. Work on `O=C(NC(Nc1ccc(F)c(Cl)c1)(C(F)(F)F)C(F)(F)F)C(C(F)(F)F)C(F)(F)F` yielded a growth inhibition of 9%. For `O=C(/C=C\c1ccc(Cl)cc1Cl)c1cccs1`, the growth inhibition was -9%. With `O=C(NCCCCNCCCNC(=O)c1cc(-c2ccccc2)nc2ccccc12)c1cc(-c2ccccc2)nc2ccccc12` the growth inhibition was 1%. `NC(=NCc1ccccc1)N/N=C\c1ccnc2ccccc12` gave a growth inhibition of -6%. With `CCCCN(CCCC)CCSc1ccc(Cl)cc1` the growth inhibition was -12%. For `COc1cc(C2C3=C(COC3=O)Oc3cc4c(cc32)OCO4)ccc1O` (stereo not drawn), the growth inhibition was 0%. `C#CCCCc1ccccc1` gave a growth inhibition of -7%. For `CCc1ccc(NS(=O)(=O)c2ccccc2)c([N+](=O)[O-])c1`, the growth inhibition was -2%. `COc1ccc(C2c3cc4c(cc3OC(C)(O)C2C)OCO4)c(OC)c1` (stereo not drawn) showed a growth inhibition of -6%. `COC(=O)c1ccc(CCC2=CC(=O)C(Br)=CC2=O)cc1` gave a growth inhibition of -11%. Work on `NNC(=O)CCc1ccc2ccc3ccccc3c2c1` yielded a growth inhibition of -10%. For `Cn1c2ccccc2c(=O)c2cc(NC(=O)CCCCC(=O)Nc3ccc4c(c3)c(=O)c3ccccc3n4C)ccc21`, the growth inhibition was -6%. With `CC(CC(C)(C)[N+](C)(C)C)[N+](C)(C)C` (stereo not drawn) the growth inhibition was -11%. `CC1CCN(CCC(=O)c2ccc(Cl)cc2)CC1` showed a growth inhibition of 8%. `CCCCCCCCCCCCCCC(C(=O)[O-])[n+]1ccccc1` (stereo not drawn) showed a growth inhibition of 3%. Work on `CNC1C(OC2C(OC3C(O)C(O)C(N=C(N)N)C(O)C3N=C(N)N)OC(C)C2(O)CO)OC(CO)C(O)C1O` (stereo not drawn) yielded a growth inhibition of -7%. `O=C(O)c1ccccc1-c1ccccc1C(=O)Nc1ccc2c(c1)Cc1ccccc1-2` showed a growth inhibition of 7%. `O=[N+]([O-])c1cccc2nc3ccccc3c(NCCCN3CCOCC3)c12` gave a growth inhibition of -7%. `C=CC(C)(O)CCC1C(=C)C(O)CC2C(C)(C)CCCC12C` (stereo not drawn) gave a growth inhibition of -8%. With `CN1c2ccc(Cl)cc2C(=O)NC1c1ccc([N+](=O)[O-])s1` (stereo not drawn) the growth inhibition was 4%. `[O-][n+]1c2ccc(O)cc2nc2ccc(Br)cc21` gave a growth inhibition of 14%. For `O=C1c2ccccc2-c2nc3ccccc3nc21`, the growth inhibition was -38%. `CCCCN1C(=O)N(c2ccc(OCC)cc2)C2N(CCCC)C1C(C)(C)C2(C)C` (stereo not drawn) showed a growth inhibition of -10%. In the case of `CO[C@H]1C[C@](C)(O)Cc2cc3c(c(O)c21)C(=O)c1c(O)cc2c(c1C3=O)O[C@@H]1O[C@@]2(C)[C@H](O)[C@@H](N(C)C)[C@@H]1O`, the growth inhibition is reported as -11%. For `COc1cc2c(cc1[N+](=O)[O-])C(=O)C(Br)(Br)CCC2`, the growth inhibition was 21%. In the case of `O=C1OC(CCl)CN1/N=C/c1ccc([N+](=O)[O-])o1` (stereo not drawn), the growth inhibition is reported as -7%. Compound `CN(C)CCOc1ccc2c(c1)C/C(=C/c1ncc([N+](=O)[O-])n1C)C2=O` has a growth inhibition of 26%. `CCCCCCCCCCCCCCCCCCN(C)CC(COP(=O)([O-])OCC[N+](C)(C)C)OC` (stereo not drawn) gave a growth inhibition of 15%. `CC(C)c1ccccc1NC(=O)/C(Cl)=C(\Cl)C(=O)O` gave a growth inhibition of 1%. Work on `O=[N+]([O-])C(=C(Sc1ccccc1)Sc1ccccc1)C(Cl)=C(Cl)Cl` yielded a growth inhibition of 4%. With `C(=C\c1ccccc1)/COc1ccccc1C(N1CCOCC1)n1nc2ccccc2n1` (stereo not drawn) the growth inhibition was 0%. For `O=C1C(Nc2ccccc2)=C(Oc2ccccc2)C(=O)c2ccccc21`, the growth inhibition was -6%. For `CCN(CC)CCN1C(=O)c2cccc3cc(OC)cc(c23)C1=O`, the growth inhibition was 2%. `CN(C)Cc1cc(N=Nc2ccc(Cl)cc2)cc(CN(C)C)c1O` showed a growth inhibition of 23%.
